# TDP1 block – qHTS Assay for Inhibitors of Tyrosyl-DNA Phosphodiesterase (TDP1) | Tyrosyl-DNA phosphodiesterase 1 (Homo sapiens), Q9NUW8 | recombinant TDP1, AlphaScreen DNA substrate cleavage | Potency, µM (titrated, usually from 130 µM), for inactives: top-dose activity change, negative = inhibition, most hits filed as inhibitors | 0.28% of 350,000 active | AID 485290, 2010; note: potency is the fitted concentration of half-maximal effect; % is set by controls: 0 for no effect and ±100 for the full control effect; nearly all actives have a fitted effect of over 40% in size
# Target sequence (Q9NUW8 whole entry, looked up): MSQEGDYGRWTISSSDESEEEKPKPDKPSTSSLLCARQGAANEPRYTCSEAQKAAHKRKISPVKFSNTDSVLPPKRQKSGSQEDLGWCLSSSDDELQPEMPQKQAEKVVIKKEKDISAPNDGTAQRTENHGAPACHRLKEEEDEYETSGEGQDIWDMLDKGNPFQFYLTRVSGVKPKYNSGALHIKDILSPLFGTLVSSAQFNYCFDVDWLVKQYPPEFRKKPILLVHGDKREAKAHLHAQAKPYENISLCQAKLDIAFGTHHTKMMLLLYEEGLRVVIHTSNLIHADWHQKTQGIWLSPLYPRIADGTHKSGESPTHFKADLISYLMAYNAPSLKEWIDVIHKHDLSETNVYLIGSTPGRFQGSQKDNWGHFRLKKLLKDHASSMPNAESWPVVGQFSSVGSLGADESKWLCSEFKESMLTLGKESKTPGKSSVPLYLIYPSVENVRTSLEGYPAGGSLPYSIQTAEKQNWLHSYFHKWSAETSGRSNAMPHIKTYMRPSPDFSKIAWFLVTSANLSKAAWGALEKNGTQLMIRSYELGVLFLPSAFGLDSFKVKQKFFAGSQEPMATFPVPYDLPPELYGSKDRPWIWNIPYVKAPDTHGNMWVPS
#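 AlphaScreen read-out: signal falls as enzyme removes the 3' tyrosine-FITC from a 5'-biotinylated DNA oligo (15 nM, 5 min, RT). Enzyme was E. coli-made recombinant Tdp1 at 1 nM, exposed to compound for 15 min beforehand; beads 10 ug/ml, 10 min.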
# DT40 TDP1 no CPT – qHTS for Inhibitors of human tyrosyl-DNA phosphodiesterase 1 (TDP1): qHTS in cells in absence of CPT; Potency, µM (highest dose often 46.2 µM), without a hit: at the highest dose activity change, negative = growth inhibition, actives largely listed as inhibitors; DT40 Tdp1-/- hTDP1 cells, no CPT, ATP luminescence, 48 h; 15% of 420,000 active; note: potency is the fitted concentration of half-maximal effect; % is set by controls: 0 for no effect and ±100 for the full control effect; nearly all actives have a fitted effect of over 55% in size
#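 Cells were dispensed at 400 per well, compounds added by pin tool, plates incubated ≥48 hr at 37 °C, then CellTiter-Glo added for 30 min at room temperature before luminescence reading. Line: DT40 Tdp1-/- complemented with hTDP1; camptothecin omitted.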
# TDP1 cell CPT – qHTS for Inhibitors of human tyrosyl-DNA phosphodiesterase 1 (TDP1): qHTS in cells in presence of CPT. 12% of 420,000 active. chicken DT40 Tdp1-/-;hTDP1 cells + 20 nM CPT, ATP luminescence, 48 h. Potency, µM (top dose mostly 46.2 µM), for the others: at the top dose activity change, negative = growth inhibition, usual class: inhibitors; note: potency is the fitted concentration of half-maximal effect; % is set by controls: 0 for no effect and ±100 for the full control effect; nearly all actives have a fitted effect of over 55% in size
#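 Cell growth measured by CellTiter-Glo luminescence after a minimum 48 h, 37 C compound exposure with 20 nM CPT in Tdp1-knockout DT40 cells stably expressing hTDP1, seeded 400/well; qHTS titration format.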
# IL1B secr inh – qHTS for Inhibitors of Inflammasome Signaling: IL-1-beta AlphaLISA Primary Screen | THP-1 LPS/ATP IL-1B secretion, AlphaLISA, 16 h; active compounds read low | activity change, % at 57.5 µM | 4.7% of 360,000 active | AID 743279, 2014; in the data active = activity change below about -50%; inconclusive = mostly about -30% to -49%; note: % is set by controls: 0 for no effect and ±100 for the full control effect
#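 THP-1 cells pretreated 1 hr with compounds (up to 57.5 uM final), then stimulated with LPS (250 ng/mL final) plus ATP (1.25 mM final); secreted IL-1B measured by AlphaLISA after 16 hr, decreased signal indicating inhibition.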
# HepG2 viability – qHTS for Inhibitors of TGF-b: Cytotox Counterscreen | HepG2 CAGA-GFP viability, ATP luminescence, 18 h | Potency, µM (doses to about 46.1 µM), inactives show top-dose activity change, negative = cytotoxicity, actives largely listed as cytotoxic | 0.76% of 410,000 active; note: potency is the fitted concentration of half-maximal effect
#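 HepG2 CAGA-GFP cells (1000/well, DMEM with 1% FBS) received compound, then TGF-beta at 500 pg/mL final, and were incubated 18 hours at 37 degrees C. Viability was read by CellTiter-Glo luminescence. Media-only wells were set as complete cell-killing and DMSO as no toxicity.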
# TGFb SMAD3 inh – qHTS for Inhibitors of TGF-b. HepG2 CAGA-GFP TGF-b/SMAD3 reporter, GFP fluorescence, 18 h; TGF-beta stimulated, 500 pg/mL final. 1.2% of 410,000 active. Potency, µM (doses to about 46.1 µM), for inactives: top-dose activity, negative = inhibition, actives largely listed as inhibitors. AID 588855, 2011; note: potency is the fitted concentration of half-maximal effect; % is set by controls: 0 for no effect and ±100 for the full control effect; nearly all actives have a fitted effect of over 65% in size
#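 Inhibition of TGF-beta-driven CAGA-GFP reporter expression in HEPG2 cells is measured by cellular GFP fluorescence after 18 h stimulation with 500 pg/mL recombinant TGF-beta in 1% FBS medium at 37 degrees C.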
# Starred values were filed as active, the others as inactive; ? = inconclusive; · = no result shown; [ ] = remark or other dose. Most compounds without a hit are left out; they make up all but 19% or so of the library. Unless noted, calls come from the whole dose curve; as a rule, active = well fitted curve in the direction sought with a large enough effect; inconclusive = small, poorly fitted or top-dose-only effect, or another doubt; inactive = no such curve, though single readings can be large; an effect the other way counts as inactive or inconclusive.
SMILES,TDP1 block,DT40 TDP1 no CPT,TDP1 cell CPT,IL1B secr inh,HepG2 viability,TGFb SMAD3 inh
CC(C)(C(=O)N1CCC1(C)C(=O)NC1Cc2ccccc2C1)c1ccccc1 (centres undefined),·,21µM*,16µM*,37,-25%,-22%
c1ccc(CSc2ncnc3c2ncn3C2CCCCO2)cc1 (centres undefined),·,?,-25%,-50*,-16%,-17%
CC(=O)Nc1ccc(S(=O)(=O)c2ccc(N)cc2)cc1,-5%,-19%,-12%,1,-22%,-8%
Cc1cc(S(=O)(=O)Nc2nc(CN3CCOCC3)nc3sc4c(c23)CCC4)ccc1F,1%,26µM*,?,29,-24%,-25%
CC(CCc1ccccc1)NC(=O)CN(C)Cc1ccccc1F (centres undefined),-2%,?,?,-74*,-12%,-4%
CC1CCN(CCCNC(=O)CN2C(=O)CSc3ccc(S(=O)(=O)N4CCC(C)CC4)cc32)CC1,0%,15µM*,?,?,-24%,?
CCc1nnc(NC(=O)CCS(=O)(=O)c2ccccc2)s1,-10%,?,26µM*,4,-10%,?
C#CCN(Cc1ccco1)C(=O)c1cc(COc2cccc3cccnc23)on1,·,?,-28%,-3,-2%,0%
CCOC(=O)CSc1nnc(-c2c[nH]c3ccccc23)o1,4%,7%,16%,-93*,-12%,-33%
COc1ccc(/C=N/Nc2nc(Nc3ccccc3)nc(N3CCCC3)n2)cc1[N+](=O)[O-],5%,16µM*,?,-88*,-24%,6%
CCOC(=O)c1c(C)[nH]c(C)c1C(=O)COC(=O)c1nn(CC)c(=O)c2ccccc12,·,-21%,-20%,6,-4%,-17%
O=C(c1cccs1)N1CCc2ccccc21,3%,-8%,-17%,0,6%,-22%
CC1(C)OB(c2cnc(C#N)nc2)OC1(C)C,·,-11%,3%,·,·,·
COC(=O)c1ccccc1NC(=O)CSc1nc(C)c(Cl)c(C)c1C#N,5%,-25%,-18%,·,-20%,-7%
O=C(Nc1ccccc1)OC[C@H](CN1CCCCC1)OC(=O)Nc1ccccc1,6%[56.1 µM],·,·,·,·,·
Cc1c(C(=O)N2CCOc3ccccc3C2)sc2ncnc(NCCCN3CCOCC3)c12,·,-7%,-1%,·,·,·
C=CCc1ccc(OCCOCCOc2cccc3ccc(C)nc23)c(OC)c1,0%,11µM*,18µM*,-10,-26%,-24%
Cc1cc(C(=O)N2CCC2(C)C(=O)Nc2cccc3ccccc23)nn1C (centres undefined),·,?,?,-21,-2%,-4%
CCc1nc2ccc(C(=O)N3CCN(S(=O)(=O)CC)CC3)cn2c1N(CC)CCN(C)C,·,-13%,0%,23,12%,36%
CCCc1nc2ccccc2n1CCc1ccccc1,0%,21µM*,29µM*,-6,-25%,-22%
COc1ccc(C(=O)COC(=O)[C@H](C)NS(=O)(=O)c2ccc(NC(C)=O)cc2)cc1OC,·,-8%,-6%,-93*,11%,12%
Cn1ccc2c(-c3ccc(C(=O)O)cc3)cc3c(c21)C1CCC3O1 (centres undefined),·,-14%,-4%,18,-22%,-27%
CCOc1ccc(CNC(=O)c2ccc3nc(CC)c(CC)nc3c2)cc1,2%,18µM*,16µM*,·,-1%,35%
CCOC(=O)c1c(C)oc2nc(C)nc(NCCc3ccc(OCC)c(OCC)c3)c12,-4%,13µM*,?,·,-27%,?
COCCN(C(=O)COC(=O)C1(C)CC1(Cl)Cl)c1c(N)n(Cc2ccccc2)c(=O)[nH]c1=O (centres undefined),3%,-1%,-7%,2,5%,-13%
SMILES,TDP1 block,DT40 TDP1 no CPT,TDP1 cell CPT,IL1B secr inh,HepG2 viability,TGFb SMAD3 inh
Cc1nn2c(C)c(C(=O)NCCc3ccccc3)cnc2c1-c1ccccc1,5%,?,?,·,-24%,?
C(=C\c1ccccc1)/CSc1nnc(-c2ccccc2)n1Cc1ccco1,7%,4.6µM*,5.2µM*,43,-2%,?
Cc1ccc(Nc2c(N)c(=O)oc3ccccc23)cc1,6%[56.1 µM],26µM*,?,1,-18%,-2%
CN1c2ccccc2C(C)(C)C12CC(CCl)=NO2 (centres undefined),9%,21µM*,16µM*,-12,0%,-1%
Fc1ccc(-c2noc3ncnc(NCCCN4CCN(c5ccccc5)CC4)c23)cc1,7%,?,?,·,-20%,-24%
COCC1CCCCN1C(=O)c1ccc2nc(Cc3ccc(OC)c(OC)c3)oc2c1 (centres undefined),4%,?,12µM*,77,7%,-1%
O=C(Nc1ccc(S(=O)(=O)N2CCOCC2)cc1)c1cc(-c2cc(Cl)ccc2O)n[nH]1,5%,5.8µM*,6.5µM*,?,-127%,?
CCCCCCCCCCCCCCCC[n+]1ccc(/C=C/c2c[nH]c3ccccc23)cc1,·,0.71µM*,0.89µM*,·,-95%,190%
CC1CN(CC(=O)Nc2nc(-c3ccc(Cl)cc3)cs2)CC(C)O1 (centres undefined),·,23µM*,?,?,-1%,?
O=C1NC(Cc2ccccc2)c2nc3cc(F)ccc3c(=O)n2-c2cc(Cl)ccc21 (centres undefined),1%,·,·,·,·,·
CCN(c1ccccc1)S(=O)(=O)c1cc(C(=O)NCC(c2ccc(OC)cc2)N(C)C)ccc1C (centres undefined),·,16µM*,?,-74*,-23%,?
Cc1ccc(NC(=O)c2c(C)nc3sc(C(=O)Nc4ccc(F)cc4)c(N)c3c2-c2ccc(C)o2)c(C)c1,-4%[12.3 µM],18µM*,?,·,6%,52%
COc1ccc(C(=O)/C=C2\NCCc3cc(OC)c(OC)cc32)cc1OC,·,16µM*,16µM*,?,-8%,-17%
COc1ccc(NC(=S)N2CCC(C(=O)c3ccc(Cl)cc3)CC2)cc1,·,11%,6%,8,5%,-4%
COC(=O)c1ccccc1NC(=O)CN1C(=O)COc2ccccc21,6%,·,·,·,-3%,-3%
CC1CC2OC2CC1COC(=O)C1CC2OC2CC1C (centres undefined),·,?,16µM*,17,-2%,4%
CC1(C)CC(=O)C(C=Nc2cccnc2)=C(O)C1,-1%,-14%,-13%,-2,-12%,-3%
